Results: PubChem BioAssay (EPA / NIEHS)
Records with an inconclusive call do not appear. Some structures have more than one record in an assay (separate samples or runs), and their calls can disagree. Calls of active or inactive are those of the source. The calls were made as follows, unless noted: active = hit-call score of the fitted dose curve at least 0.9, where 1 is the maximum; inconclusive = response in the unintended direction; inactive = score below 0.9.

How the values were obtained:
[1] = read-out: Intercellular Adhesion Molecule 1 (ICAM1), ICAM1 (gene 3383); assay: BSK_3C_ICAM1: BioMAP Diversity Plus: 3C Assay for Intercellular Adhesion Molecule 1 (ICAM1) Biomarker Activity (AID 2283003; active = hit-call score of the fitted dose curve at least 0.9, where 1 is the maximum; inactive = score below 0.9); settings: primary human endothelial cells (HUVEC); actives raise or lower the signal
How it was run: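 Using DMSO as baseline, bidirectional curve fitting was applied to ICAM-1 ELISA signals from HUVEC in the 3C system, measured 24 h after compound addition.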

[2] = molecular target: human Retinoic Acid Receptor beta (RARb), RARB (gene 5915) (UniProt P10826); assay: ATG_RARb_TRANS: Attagene TRANS-FACTORIAL HepG2 Assay for human Retinoic Acid Receptor beta (AID 2283004)
How it was run: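 Readout is reporter mRNA induction: RNA reverse-transcribed, PCR-amplified, FAM-labelled, HpaI-cut and resolved by capillary electrophoresis. Transiently transfected HepG2 cells carrying exogenous NR–Gal4 chimeras were dosed for 24 h; activity fitted upward relative to DMSO.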

[3] = BSK_3C_Proliferation: Cell Proliferation Assessment in the BioMAP Diversity Plus: 3C Assay (AID 2283006; active = hit-call score of the fitted dose curve at least 0.9, where 1 is the maximum; inactive = score below 0.9;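 as to AC50: potency may reflect either rise or fall in cell number versus DMSO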); settings: primary human endothelial cells (HUVEC)
How it was run: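 Measured here: sulforhodamine B (0.1%) staining of TCA-fixed sub-confluent umbilical vein endothelial cultures 48 h post-dosing, absorbance 560 nm. DMSO served as negative control and baseline; both signal gain and loss were modelled.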

[4] = molecular target: Peroxisome proliferator-activated receptor gamma (Homo sapiens) (UniProt P37231); assay: ATG_PPARg_TRANS: Attagene TRANS-FACTORIAL HepG2 Assay for human Peroxisome Proliferator-activated Receptor-gamma (PPARg) (AID 2283007)
How it was run: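 Gain-of-signal endpoint relative to DMSO, derived from reporter mRNA levels quantified by RT-PCR and capillary electrophoresis. Cells were HepG2 transiently expressing a chimeric NR-Gal4 construct with GAL4-UAS reporters, exposed to chemicals for 24 h.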

[5] = molecular target: Nuclear receptor subfamily 1 group I member 2 (Homo sapiens) (UniProt O75469); assay: ATG_PXR_TRANS: Attagene TRANS-FACTORIAL HepG2 Assay for human Pregnane X Receptor (PXR) (AID 2283008)
How it was run: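 Transactivation by exogenous PXR–GAL4 fusion measured as reporter transcript induction after 24 h compound treatment of transfected human HepG2 cells. Read-out via RT-PCR and capillary electrophoresis of labelled fragments, fitted upward relative to DMSO.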

[6] = molecular target: human RAR-related Orphan Receptor beta (RORb), RORB (gene 6096) (UniProt Q92753); assay: ATG_RORb_TRANS: Attagene TRANS-FACTORIAL HepG2 Assay for human RAR-related Orphan Receptor beta (RORb) (AID 2283010)
How it was run: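 Multiplexed transcription-factor reporter assay: HepG2 cells transiently carrying NR-Gal4/GAL4-UAS constructs, 24 h treatment, mRNA quantified by RT-PCR plus capillary electrophoresis fluorescence; activity scored as induction over DMSO.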

[7] = molecular target: Retinoic acid receptor RXR-alpha (Homo sapiens) (UniProt P19793); assay: ATG_RXRa_TRANS: Attagene TRANS-FACTORIAL HepG2 Assay for human Retinoid X Receptor alpha (RXRa) (AID 2283012)
How it was run: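 Chimeric NR-GAL4 trans-activation in HepG2, 24 h treatment; reporter transcripts quantified by fluorescence on capillary electrophoresis, analysed for upward change from DMSO.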

[8] = molecular target: human Retinoid X Receptor beta (RXRb), RXRB (gene 6257) (UniProt P28702); assay: ATG_RXRb_TRANS: Attagene TRANS-FACTORIAL HepG2 Assay for human Retinoid X Receptor beta (RXRb) (AID 2283013)
How it was run: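 After a 24 h incubation with test chemical, transfected HepG2 cells carrying NR-Gal4 fusions and GAL4-UAS reporter transcription units yield RNA whose reporter cDNA is FAM-labelled, HpaI-cut and sized by capillary electrophoresis; increases over DMSO are scored.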

[9] = read-out: E-selectin (Homo sapiens) (UniProt P16581); assay: BSK_3C_Eselectin: BioMAP Diversity Plus: 3C Assay for Eselectin Biomarker Activity (AID 2283015; active = hit-call score of the fitted dose curve at least 0.9, where 1 is the maximum; inactive = score below 0.9); settings: primary human endothelial cells (HUVEC); actives raise or lower the signal
How it was run: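 HUVEC, 3C stimulation; compound exposure 24 h; E-selectin by ELISA; gain- or loss-of-signal fitted bidirectionally vs DMSO baseline.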

[10] = read-out: Interleukin-1 alpha (IL1a), IL1A (gene 3552); assay: BSK_BE3C_IL1a: BioMAP Diversity Plus: BE3C Assay for Interleukin-1 alpha (IL1a) Biomarker Activity (AID 2283016; active = hit-call score of the fitted dose curve at least 0.9, where 1 is the maximum; inactive = score below 0.9); settings: primary human bronchial epithelial cells; actives raise or lower the signal
How it was run: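 Measured in human lung primary bronchial epithelial cells: IL-1a by ELISA at 24 h after dosing, with bidirectional fitting against DMSO.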

[11] = read-out: Monocyte Chemoattractant Protein-1 (MCP1), CCL2 (gene 6347); assay: BSK_3C_MCP1: BioMAP Diversity Plus: 3C Assay for Monocyte Chemoattractant Protein-1 (MCP1) Biomarker Activity (AID 2283017; active = hit-call score of the fitted dose curve at least 0.9, where 1 is the maximum; inactive = score below 0.9); settings: primary human endothelial cells (HUVEC); actives raise or lower the signal
How it was run: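 HUVEC, 3C system; 24 h chemical exposure; MCP-1 by ELISA; bidirectional curve fit vs DMSO baseline.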

[12] = read-out: Monocyte Chemoattractant Protein-1 (MCP1), CCL2 (gene 6347); assay: BSK_4H_MCP1: BioMAP Diversity Plus: 4H Assay for Monocyte Chemoattractant Protein-1 (MCP1) Biomarker Activity (AID 2283018; active = hit-call score of the fitted dose curve at least 0.9, where 1 is the maximum; inactive = score below 0.9); settings: primary human endothelial cells (HUVEC); actives raise or lower the signal
How it was run: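 Primary human umbilical vein endothelium is exposed to chemical for 24 h before MCP-1 is assayed by ELISA. Concentration-response fitted bidirectionally relative to DMSO.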

[13] = read-out: Human Leukocyte Antigen - DR isotype (HLADR), HLA-DRA (gene 3122); assay: BSK_3C_HLADR: BioMAP Diversity Plus: 3C Assay for Human Leukocyte Antigen - DR isotype (HLADR) Biomarker Activity (AID 2283019; active = hit-call score of the fitted dose curve at least 0.9, where 1 is the maximum; inactive = score below 0.9); settings: primary human endothelial cells (HUVEC); actives raise or lower the signal
How it was run: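 HUVEC, 3C stimulation, 24 h post-dose; HLA-DR by ELISA; bidirectional curve fit vs DMSO baseline; gain or loss of signal scored.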

[14] = read-out: Interleukin-8 (IL8), CXCL8 (gene 3576); assay: BSK_3C_IL8: BioMAP Diversity Plus: 3C Assay for Interleukin-8 (IL8) Biomarker Activity (AID 2283020; active = hit-call score of the fitted dose curve at least 0.9, where 1 is the maximum; inactive = score below 0.9); settings: primary human endothelial cells (HUVEC); actives raise or lower the signal
How it was run: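 Using DMSO-treated wells as the baseline, bidirectional curve fitting was applied to ELISA-measured IL-8 from human umbilical vein endothelial cultures sampled 24 h after compound addition.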

[15] = molecular target: human RAR-related Orphan Receptor gamma (RORg), RORC (gene 6097) (UniProt P51449); assay: ATG_RORg_TRANS: Attagene TRANS-FACTORIAL HepG2 Assay for human RAR-related Orphan Receptor gamma (RORg) (AID 2283011)
How it was run: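 Transient MRTU transfection of HepG2 (TRANS format, exogenous NR-Gal4 chimera). 24 h dosing. Total RNA → oligo(dT) RT → PCR → 6-FAM labelling → HpaI cut → CE. Gain vs DMSO.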

[16] = molecular target: human Peroxisome Proliferator-activated Receptor delta (PPARd), PPARD (gene 5467) (UniProt Q03181); assay: ATG_PPARd_TRANS: Attagene TRANS-FACTORIAL HepG2 Assay for human Peroxisome Proliferator-activated Receptor delta (PPARd) (AID 2283002)
How it was run: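 HepG2 cells transiently transfected with multiplexed GAL4-UAS reporter units and exogenous chimeric NR-Gal4 proteins; 24 h compound exposure. Reporter mRNA measured by RT-PCR, 6-FAM labelling, HpaI digestion and capillary electrophoresis; gain of signal versus DMSO.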

[17] = molecular target: human Thyroid Receptor alpha (THRa1), THRA (gene 7067) (UniProt P10827); assay: ATG_THRa1_TRANS: Attagene TRANS-FACTORIAL HepG2 Assay for human Thyroid Receptor alpha (THRa1) (AID 2283014)
How it was run: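 Transient HepG2 transfection, NR-Gal4 chimera driving GAL4-UAS reporters; 24 h compound exposure; total RNA, oligo(dT) RT, PCR, fluorescent primer extension, capillary electrophoresis. Upward direction vs DMSO control.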

[18] = molecular target: human Retinoic Acid Receptor gamma (RARg), RARG (gene 5916) (UniProt P13631); assay: ATG_RARg_TRANS: Attagene TRANS-FACTORIAL HepG2 Assay for human Retinoic Acid Receptor gamma (RARg) (AID 2283009)
How it was run: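 Gain-of-signal relative to DMSO is reported from fluorescent capillary electrophoresis of RT-PCR reporter products. These came from HepG2 cells expressing transfected RARg-GAL4 chimeras with UAS reporters, harvested 24 h after dosing.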

[19] = molecular target: Retinoic acid receptor alpha (Homo sapiens) (UniProt P10276); assay: ATG_RARa_TRANS: Attagene TRANS-FACTORIAL HepG2 Assay for human Retinoic Acid Receptor alpha (RARa) (AID 2283005)
How it was run: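 HepG2 cells transiently transfected with multiple reporter units expressing chimeric RARα-GAL4 fusion, with GAL4-UAS-driven reporters. After 24 h compound exposure, reporter mRNA induction quantified by RT-PCR and capillary electrophoresis with fluorescent labeling; gain-of-signal fitted relative to DMSO control.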

Measured: AC50

Retinoic acid receptor RXR-alpha (Homo sapiens), sequence (P19793 whole entry, looked up, the tested form may be a part): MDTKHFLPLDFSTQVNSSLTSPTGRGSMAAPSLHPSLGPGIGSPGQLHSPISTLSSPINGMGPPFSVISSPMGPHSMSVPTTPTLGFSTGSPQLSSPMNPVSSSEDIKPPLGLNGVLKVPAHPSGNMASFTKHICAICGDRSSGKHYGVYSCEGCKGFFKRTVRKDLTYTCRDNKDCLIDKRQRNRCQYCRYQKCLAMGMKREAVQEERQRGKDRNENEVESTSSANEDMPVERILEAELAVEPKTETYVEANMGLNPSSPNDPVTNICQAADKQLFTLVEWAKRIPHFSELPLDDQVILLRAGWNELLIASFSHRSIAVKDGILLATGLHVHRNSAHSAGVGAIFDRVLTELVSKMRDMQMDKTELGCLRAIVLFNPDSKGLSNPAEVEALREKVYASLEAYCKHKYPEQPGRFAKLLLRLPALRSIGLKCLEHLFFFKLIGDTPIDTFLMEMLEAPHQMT
human Retinoic Acid Receptor gamma (RARg), RARG (gene 5916), sequence (P13631 whole entry, looked up, the tested form may be a part): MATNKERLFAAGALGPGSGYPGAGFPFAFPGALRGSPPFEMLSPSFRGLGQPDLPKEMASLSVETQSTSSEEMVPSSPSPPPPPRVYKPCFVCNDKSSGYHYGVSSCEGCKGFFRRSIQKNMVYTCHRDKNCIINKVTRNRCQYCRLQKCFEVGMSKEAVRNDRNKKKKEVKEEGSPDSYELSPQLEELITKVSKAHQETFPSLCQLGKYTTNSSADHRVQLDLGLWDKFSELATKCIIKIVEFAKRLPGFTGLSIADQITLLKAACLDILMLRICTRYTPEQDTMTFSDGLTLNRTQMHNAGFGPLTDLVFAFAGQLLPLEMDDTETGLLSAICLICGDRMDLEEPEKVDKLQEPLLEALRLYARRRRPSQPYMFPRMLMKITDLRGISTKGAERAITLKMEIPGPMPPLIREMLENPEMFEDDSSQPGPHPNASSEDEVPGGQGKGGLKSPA
human Peroxisome Proliferator-activated Receptor delta (PPARd), PPARD (gene 5467), sequence (Q03181 whole entry, looked up, the tested form may be a part): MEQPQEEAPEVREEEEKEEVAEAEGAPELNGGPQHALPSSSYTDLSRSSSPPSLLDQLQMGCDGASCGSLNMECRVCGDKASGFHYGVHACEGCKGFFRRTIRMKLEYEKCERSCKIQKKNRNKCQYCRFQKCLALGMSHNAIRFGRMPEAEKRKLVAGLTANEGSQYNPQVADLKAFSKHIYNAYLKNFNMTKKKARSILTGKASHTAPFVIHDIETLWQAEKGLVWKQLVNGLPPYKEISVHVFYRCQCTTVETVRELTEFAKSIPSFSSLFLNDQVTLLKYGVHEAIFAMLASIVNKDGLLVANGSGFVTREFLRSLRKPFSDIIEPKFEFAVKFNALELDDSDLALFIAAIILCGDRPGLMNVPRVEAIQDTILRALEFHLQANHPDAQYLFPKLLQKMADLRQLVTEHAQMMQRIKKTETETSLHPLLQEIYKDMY
Nuclear receptor subfamily 1 group I member 2 (Homo sapiens), sequence (O75469 whole entry, looked up, the tested form may be a part): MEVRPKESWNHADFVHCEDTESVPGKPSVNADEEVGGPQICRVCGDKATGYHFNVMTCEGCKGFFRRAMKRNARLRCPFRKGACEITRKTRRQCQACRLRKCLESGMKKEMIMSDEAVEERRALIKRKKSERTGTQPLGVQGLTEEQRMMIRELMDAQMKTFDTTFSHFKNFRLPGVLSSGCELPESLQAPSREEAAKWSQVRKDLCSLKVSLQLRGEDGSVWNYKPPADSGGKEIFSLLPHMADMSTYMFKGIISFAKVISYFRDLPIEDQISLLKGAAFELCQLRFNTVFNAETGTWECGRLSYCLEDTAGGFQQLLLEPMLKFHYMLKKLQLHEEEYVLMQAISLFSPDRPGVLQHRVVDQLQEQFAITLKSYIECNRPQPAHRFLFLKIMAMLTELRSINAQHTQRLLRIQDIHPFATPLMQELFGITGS
human Thyroid Receptor alpha (THRa1), THRA (gene 7067), sequence (P10827 whole entry, looked up, the tested form may be a part): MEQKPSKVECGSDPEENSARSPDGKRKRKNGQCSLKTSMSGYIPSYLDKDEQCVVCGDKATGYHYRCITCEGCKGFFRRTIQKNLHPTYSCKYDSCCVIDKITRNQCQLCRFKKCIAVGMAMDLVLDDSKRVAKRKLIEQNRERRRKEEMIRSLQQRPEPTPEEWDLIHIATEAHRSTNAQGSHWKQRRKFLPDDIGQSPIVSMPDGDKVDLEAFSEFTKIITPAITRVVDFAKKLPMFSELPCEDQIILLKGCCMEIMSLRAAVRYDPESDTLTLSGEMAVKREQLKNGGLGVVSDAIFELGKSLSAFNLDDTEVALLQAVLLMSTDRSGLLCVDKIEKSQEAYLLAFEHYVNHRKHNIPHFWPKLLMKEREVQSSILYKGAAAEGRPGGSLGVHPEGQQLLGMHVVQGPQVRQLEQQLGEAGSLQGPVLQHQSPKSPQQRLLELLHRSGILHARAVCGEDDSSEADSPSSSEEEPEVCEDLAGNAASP
human RAR-related Orphan Receptor gamma (RORg), RORC (gene 6097), sequence (P51449 whole entry, looked up, the tested form may be a part): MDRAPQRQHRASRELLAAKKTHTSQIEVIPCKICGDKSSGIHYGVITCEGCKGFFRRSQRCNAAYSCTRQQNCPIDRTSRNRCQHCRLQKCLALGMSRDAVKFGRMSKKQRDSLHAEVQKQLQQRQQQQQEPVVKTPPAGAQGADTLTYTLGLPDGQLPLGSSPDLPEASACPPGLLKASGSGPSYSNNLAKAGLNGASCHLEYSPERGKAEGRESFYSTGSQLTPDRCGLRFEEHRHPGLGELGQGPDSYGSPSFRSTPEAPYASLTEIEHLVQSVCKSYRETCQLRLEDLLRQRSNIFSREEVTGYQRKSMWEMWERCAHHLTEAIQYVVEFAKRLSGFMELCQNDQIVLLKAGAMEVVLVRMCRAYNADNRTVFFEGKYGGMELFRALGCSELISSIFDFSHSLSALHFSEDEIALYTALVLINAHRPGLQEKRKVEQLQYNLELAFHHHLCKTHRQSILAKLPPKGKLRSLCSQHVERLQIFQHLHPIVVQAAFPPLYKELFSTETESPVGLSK
human Retinoic Acid Receptor beta (RARb), RARB (gene 5915), sequence (P10826 whole entry, looked up, the tested form may be a part): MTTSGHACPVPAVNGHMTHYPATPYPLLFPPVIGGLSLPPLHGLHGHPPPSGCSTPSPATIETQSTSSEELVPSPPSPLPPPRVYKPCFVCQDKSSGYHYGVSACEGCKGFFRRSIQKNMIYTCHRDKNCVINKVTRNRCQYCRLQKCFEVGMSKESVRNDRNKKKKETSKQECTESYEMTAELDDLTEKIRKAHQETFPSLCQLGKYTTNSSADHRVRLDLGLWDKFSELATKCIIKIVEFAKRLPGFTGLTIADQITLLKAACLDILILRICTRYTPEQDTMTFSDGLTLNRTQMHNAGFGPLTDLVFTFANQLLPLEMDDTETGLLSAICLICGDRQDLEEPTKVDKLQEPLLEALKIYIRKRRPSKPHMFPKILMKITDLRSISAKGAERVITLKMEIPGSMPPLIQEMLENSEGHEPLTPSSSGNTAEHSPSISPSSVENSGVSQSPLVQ
human RAR-related Orphan Receptor beta (RORb), RORB (gene 6096), sequence (Q92753 whole entry, looked up, the tested form may be a part): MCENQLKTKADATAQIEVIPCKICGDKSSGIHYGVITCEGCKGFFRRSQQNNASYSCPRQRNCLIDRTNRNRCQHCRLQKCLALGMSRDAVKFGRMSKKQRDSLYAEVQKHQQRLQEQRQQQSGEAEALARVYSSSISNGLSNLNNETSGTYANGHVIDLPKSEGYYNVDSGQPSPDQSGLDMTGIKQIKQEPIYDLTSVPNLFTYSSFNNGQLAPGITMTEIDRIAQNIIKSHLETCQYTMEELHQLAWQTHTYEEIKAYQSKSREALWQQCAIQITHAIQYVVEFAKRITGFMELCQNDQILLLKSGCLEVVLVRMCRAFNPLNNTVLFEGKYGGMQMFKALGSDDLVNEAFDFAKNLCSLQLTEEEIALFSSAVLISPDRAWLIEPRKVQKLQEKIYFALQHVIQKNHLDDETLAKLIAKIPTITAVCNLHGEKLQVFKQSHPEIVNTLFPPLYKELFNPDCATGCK
human Retinoid X Receptor beta (RXRb), RXRB (gene 6257), sequence (P28702 whole entry, looked up, the tested form may be a part): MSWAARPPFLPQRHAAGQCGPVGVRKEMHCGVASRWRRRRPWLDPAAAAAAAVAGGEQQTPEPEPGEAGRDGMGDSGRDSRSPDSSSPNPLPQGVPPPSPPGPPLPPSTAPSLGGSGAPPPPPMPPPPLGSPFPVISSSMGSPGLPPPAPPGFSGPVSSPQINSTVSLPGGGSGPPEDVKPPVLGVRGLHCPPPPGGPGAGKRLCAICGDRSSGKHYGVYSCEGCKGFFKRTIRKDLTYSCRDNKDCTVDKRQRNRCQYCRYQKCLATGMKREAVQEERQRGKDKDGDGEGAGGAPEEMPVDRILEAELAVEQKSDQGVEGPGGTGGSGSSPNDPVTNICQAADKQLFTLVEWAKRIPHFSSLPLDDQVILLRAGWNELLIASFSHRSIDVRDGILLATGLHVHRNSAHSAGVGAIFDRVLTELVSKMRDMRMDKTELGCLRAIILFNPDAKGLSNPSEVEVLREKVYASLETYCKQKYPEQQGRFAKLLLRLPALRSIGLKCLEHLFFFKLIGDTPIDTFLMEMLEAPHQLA
E-selectin (Homo sapiens), sequence (P16581 whole entry, looked up): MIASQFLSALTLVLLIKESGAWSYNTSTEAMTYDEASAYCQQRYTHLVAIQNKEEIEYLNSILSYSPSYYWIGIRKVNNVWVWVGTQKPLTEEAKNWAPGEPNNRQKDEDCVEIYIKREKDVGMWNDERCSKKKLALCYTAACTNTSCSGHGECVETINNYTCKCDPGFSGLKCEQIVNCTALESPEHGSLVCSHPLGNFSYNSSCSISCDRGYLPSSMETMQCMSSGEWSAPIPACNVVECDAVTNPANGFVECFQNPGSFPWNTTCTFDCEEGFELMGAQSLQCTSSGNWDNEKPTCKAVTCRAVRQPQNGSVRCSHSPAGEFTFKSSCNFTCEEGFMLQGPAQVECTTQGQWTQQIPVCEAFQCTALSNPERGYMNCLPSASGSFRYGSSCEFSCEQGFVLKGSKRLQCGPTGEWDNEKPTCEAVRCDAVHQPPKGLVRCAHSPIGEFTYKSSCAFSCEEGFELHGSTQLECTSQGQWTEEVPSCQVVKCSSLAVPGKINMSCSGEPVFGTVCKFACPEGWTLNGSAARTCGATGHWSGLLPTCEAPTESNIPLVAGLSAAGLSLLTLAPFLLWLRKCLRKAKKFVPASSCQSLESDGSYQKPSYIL

COc1cc(C=O)ccc1OC(=O)C(C)C
not listed: [15] | [16] | [17] | [18] | [19]
inactive: all other assays above

CC(=O)Nc1ccccc1O
not listed: [2] | [6] | [7] | [16] | [17] | [18] | [19]
inactive: all other assays above

CCCCCCCCCCN
inactive: [16] | [7] | [8]

OC1OC[C@@H](O)[C@H](O)[C@H]1O (stereo partly specified)
inactive: [1] | [3] | [4] | [6] | [15] | [7] | [8] | [9] | [10] | [11] | [12] | [13] | [14]
active: [14] 5.39 µM

CC(c1cc2ccccc2s1)N(O)C(N)=O (stereo unspecified)
inactive: [16] | [5] | [7] | [17]

CC(CC(C)(C)C)CC(C)(C)CC(C)(C)C (stereo unspecified)
inactive: [16] | [4] | [6] | [15] | [7] | [8] | [17]

CC(=O)/C=C/C1=C(C)CCCC1(C)C
active: [4] 21.1 µM | [5] 2.3 µM | [8] 80 µM
not listed: [2] | [6] | [15] | [16] | [18] | [19]
inactive: all other assays above

C[Si](O[Si](C)(C)C)O[Si](C)(C)C
inactive: [16] | [4] | [7]
active: [8] 61.7 µM

CC(C)(C)C(=O)c1ccccc1
inactive: [16] | [5] | [6] | [15] | [8] | [17]

O=C1CCCCCCCCCCCCCCO1
active: [1] 28.6 µM | [3] 20 µM | [4] 60.1 µM | [5] 48.3 µM | [8] 100 µM | [9] 20 µM | [10] 20 µM | [11] 26.5 µM | [12] 25.4 µM | [13] 20 µM | [14] 33.6 µM
inactive: [6] | [15] | [7]

CCO[Si](CCCS)(OCC)OCC
inactive: [16] | [5] | [6] | [15] | [7] | [17]

CNC[C@H](O)c1cccc(O)c1
active: [8] 33.9 µM
not listed: [4] | [6] | [7] | [15] | [16] | [19]
inactive: all other assays above

CCCOCC(C)O (stereo unspecified)
inactive: [16] | [4] | [6] | [8] | [17]

O=P(c1ccccc1)(c1ccccc1)c1ccccc1
inactive: [1] | [3] | [4] | [15] | [9] | [10] | [11] | [12] | [13] | [14]
active: [5] 0.325 µM

CC(C)(Oc1ccc(CCNC(=O)c2ccc(Cl)cc2)cc1)C(=O)O
active: [4] 27.6 µM
inactive: [5]

CCCCNC(=O)NS(=O)(=O)c1ccc(N)cc1
inactive: [19] | [18]

O=C=NC1CCC(CC2CCC(N=C=O)CC2)CC1 (stereo unspecified)
active: [3] 23.2 µM
not listed: [2] | [4] | [6] | [16] | [17] | [18] | [19]
inactive: all other assays above

CCCCCCCCCCCCSC
inactive: [4] | [5] | [15]
active: [8] 100 µM

CCCCCCCCCCCCCCCCCC(=O)OCC(CC)CCCC (stereo unspecified)
inactive: [1] | [3] | [8] | [9] | [10] | [11] | [12] | [13] | [14]

COC(C(=O)O)c1ccccc1 (stereo unspecified)
inactive: [4] | [5]

C=C[Si](OCC)(OCC)OCC
active: [5] 2.2 µM
not listed: [2] | [4] | [6] | [16] | [17] | [18] | [19]
inactive: all other assays above

C=CC(C)(C)O
inactive: [4] | [5] | [7] | [8]

C=CC[N+](C)(C)CC=C
inactive: [2] | [19] | [5] | [18] | [6] | [7]

CC1CC(OC(=O)c2ccccc2O)CC(C)(C)C1 (stereo unspecified)
inactive: [2] | [19] | [4] | [5] | [18] | [15] | [17]

COc1cc(C(C)(C)C)c(O)c(C(C)(C)C)c1
inactive: [4] | [5]
active: [7] 15.4 µM | [8] 0.745 µM

CCCCC[Si](OCC)(OCC)OCC
active: [5] 7.48 µM
inactive: [19] | [4] | [18] | [15] | [8]
